Bead autofluor – compound fluorescence in toxin protease inhibitor counterscreen; fluorescence intensity (concentration not given with the values); compound autofluorescence counterscreen, microsphere flow cytometry; active compounds read high; 3.1% of 360,000 active; in the data active means fluorescence intensity above about 16000; inconclusive means no clear call, values can overlap the other calls
Anthrax LF inh2 – blocks Bacillus anthracis lethal factor protease. multiplex microsphere protease cleavage assay, LF. inhibition, % at 10 µM. P15917. AID 588501. 0.12% of 360,000 active; further: plate controls were buffer without enzyme for full effect and enzyme alone for no effect
Target sequence (P15917 whole entry, looked up): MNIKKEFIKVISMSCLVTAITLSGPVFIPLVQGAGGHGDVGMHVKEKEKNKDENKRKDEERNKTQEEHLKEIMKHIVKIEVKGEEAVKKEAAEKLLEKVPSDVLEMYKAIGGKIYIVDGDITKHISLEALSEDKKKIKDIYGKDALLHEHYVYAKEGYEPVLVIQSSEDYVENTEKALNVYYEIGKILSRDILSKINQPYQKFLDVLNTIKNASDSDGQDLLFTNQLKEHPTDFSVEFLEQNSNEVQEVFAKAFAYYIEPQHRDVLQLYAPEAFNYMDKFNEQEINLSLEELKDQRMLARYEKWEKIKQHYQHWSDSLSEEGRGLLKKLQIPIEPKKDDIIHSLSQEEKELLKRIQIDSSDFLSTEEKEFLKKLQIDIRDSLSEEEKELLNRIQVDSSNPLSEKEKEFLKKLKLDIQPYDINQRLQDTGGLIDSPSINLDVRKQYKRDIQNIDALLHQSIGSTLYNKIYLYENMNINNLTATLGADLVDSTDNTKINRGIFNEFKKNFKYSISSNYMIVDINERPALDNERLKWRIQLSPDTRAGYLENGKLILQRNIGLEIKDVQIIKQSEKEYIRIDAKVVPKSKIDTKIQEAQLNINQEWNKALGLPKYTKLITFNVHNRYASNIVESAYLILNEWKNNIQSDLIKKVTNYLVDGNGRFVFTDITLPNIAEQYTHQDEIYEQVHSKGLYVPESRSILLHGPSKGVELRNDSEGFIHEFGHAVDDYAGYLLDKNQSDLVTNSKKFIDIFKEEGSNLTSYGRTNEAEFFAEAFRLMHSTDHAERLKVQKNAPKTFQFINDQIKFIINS
3CLpro inhibitor – SARS-CoV 3CLpro protease inhibition; inhibition, % at 6 µM; 0.14% of 290,000 active; AID 1706; recombinant SARS-CoV 3CLpro, quenched FRET peptide cleavage; P0C6X7; in the data active means inhibition above about 12%
BoNT-A LC inh2 – blocks Botulinum neurotoxin A light chain protease; multiplex microsphere protease substrate cleavage, flow cytometry; inhibition, % at 10 µM; 0.17% of 360,000 active; AID 588499; further: plate controls were buffer without enzyme for full effect and enzyme alone for no effect
CCHF vOTU inh – blocks the CCHF virus ovarian tumor domain protease. CCHFV vOTU protease, Pep-AMC fluorescence. inhibition, % at 11.5 µM. 0.55% of 370,000 active; in the data active means inhibition above about 30%; further: 0% = vehicle wells with enzyme and 100% = no enzyme wells
BoNT-F LC inh – BoNT F light chain protease inhibition | Multiplex microsphere protease cleavage assay, flow cytometry | AID 588497 | inhibition, % at 10 µM | 0.22% of 360,000 active; in the data active means inhibition above about 35%, passing the limit was not always enough; inconclusive means no clear call, values can overlap the other calls; further: plate controls were buffer without enzyme for full effect and enzyme alone for no effect
BoNTA LC inh 1 – inhibitors of Botulinum neurotoxin A light chain protease; shares compounds with BoNT-F LC inh; inhibition, % at 10 µM; 3% of 720 active; AID 602139; multiplex microsphere protease assay, flow cytometry; in the data active means inhibition above about 32%
BoNTF LC inh 1 – inhibitors of Botulinum neurotoxin F light chain protease | 720 tested, under 10 active | shares compounds with BoNT-F LC inh | multiplex microsphere protease cleavage assay, flow cytometry | inhibition, % at 10 µM; call rule not given here
Anthrax LF CP1 – blocks anthrax lethal factor protease. inhibition, % at 10 µM. 720 tested, under 10 active. shares compounds with BoNT-F LC inh. multiplex microsphere protease cleavage assay, LF; call rule not given here
Numbers without * were called inactive; ? = inconclusive; nt = not tested or not shown. Sampled rows, rich in hits. Any-hit rate of the full collection: about 3.9%. Unless noted, no stated cut-off is given here; in the data, active means inhibition above about 30%; inconclusive means no clear call, values can overlap the other calls; inactive means below that.

SMILES	Bead autofluor	Anthrax LF inh2	3CLpro inhibitor	BoNT-A LC inh2	CCHF vOTU inh	BoNT-F LC inh	BoNTA LC inh 1	BoNTF LC inh 1	Anthrax LF CP1
Cc1cccc(S(=O)(=O)C(C#N)c2nc3ccccc3nc2N2CC(C)OC(C)C2)c1 (stereo not drawn)	8102	0.3	-4.7	2.0	-11.4	-8.4	nt	nt	nt
CCNc1ccc(S(=O)(=O)N(C)C)cc1NCC(=O)Nc1ccccc1Br	4121	-7.2	0.5	7.7	1.9	40.8*	1.3	-5.0	0.9
CSc1nncc(/C(C)=N\Nc2cccc(C)c2)n1	3131	-2.2	-0.2	-0.8	-4.6	-3.4	nt	nt	nt
COc1cc(NC(=O)CCc2nc(-c3cccs3)no2)cc(OC)c1OC	3912	8.3	-4.0	2.2	-10.0	41.6*	0.2	-4.7	0.8
Cc1c(Cl)cccc1NC(=O)CCN1CCCCCC1	8142	18.9	-1.2	-2.0	8.2	-9.7	nt	nt	nt
Cn1c(=O)c2cc3ccccc3nc2n(C)c1=O	4208	29.5*	4.2	-1.3	-10.1	?	0.2	-0.8	2.0
O=C(NCCOc1cccc(Cl)c1Cl)c1cc(-n2cnnc2)ccc1Cl	11843	0.5	-6.9	-0.6	nt	-10.6	nt	nt	nt
COc1ccc(CNC(=O)N[C@@H](Cc2c[nH]c3ccccc23)C(=O)O)cc1	2964	9.3	-1.9	4.6	-12.9	77.2*	-0.6	1.6	0.5
CN1CCN(Cc2ccc3ccccc3c2)CC1	3478	-1.3	1.5	3.3	-6.1	-30.6	nt	nt	nt
CC(C)OC(=O)C(C)Nc1ccc(F)c(Cl)c1 (stereo not drawn)	3010	-7.4	-1.4	-3.9	8.6	39.6*	-1.7	-4.9	-5.8
N#Cc1ccc(/C=C2\CC3(OC(=O)C4CCCCC4)CCCN2C3)cc1 (stereo not drawn)	nt	nt	nt	nt	6.3	nt	nt	nt	nt
Cc1cc(C)c2[nH]c(=O)c(C(c3nnnn3C(C)(C)C)N(Cc3ccco3)CC3CCCO3)cc2c1 (stereo not drawn)	20853*	-2.7	-3.9	0.2	-0.2	0.4	-1.2	-7.0	-2.9
COc1ccc(C(=O)CSc2nnc(CN3CCCC3)n2-c2ccc(F)cc2)c(OC)c1	2755	-1.9	2.8	4.0	9.3	38.7*	-1.3	-4.9	0.4
Cc1[nH]n(-c2ccccc2)c(=O)c1C(C[N+](=O)[O-])c1ccccc1Cl (stereo not drawn)	2424	0.2	1.2	-0.2	0.0	-2.2	nt	nt	nt
Cc1ccc(C(=O)N(CCC2=CCCCC2)c2c(N)n(Cc3ccccc3)c(=O)[nH]c2=O)o1	5952	?	nt	31.0*	22.3	-5.1	-1.7	-9.8	2.0
CC(=O)c1cc(NC(=O)c2cccc(C(F)(F)F)c2)c(=O)oc1C	4376	3.3	2.6	0.2	7.6	1.7	nt	nt	nt
CCOc1c(Br)cc(Br)cc1/C=C1\SC(N)=NC1=O	3119	-3.2	4.6	-3.4	-5.5	7.8	nt	nt	nt
CC(=O)Nc1cc(C)ns1	11533	-5.5	nt	2.6	23.9	24.3	nt	nt	nt
CCCC(=O)NCc1ccc2c(c1)cc(C)n2C	4194	-3.1	-1.3	17.4	-2.7	-37.4	2.9	-6.9	-0.3
O=C(CNS(=O)(=O)c1cccs1)N1CCN(c2ncccn2)CC1	nt	nt	nt	nt	-1.4	nt	nt	nt	nt
COc1ccc(-n2c(=O)c3c4c(sc3n3c(C)nnc23)CC(C)CC4)cc1 (stereo not drawn)	nt	nt	0.8	nt	nt	nt	nt	nt	nt
Cc1cc(Nc2cccc(F)c2)nc(N2CCOCC2)n1	3819	-2.3	3.9	-3.1	-0.9	42.1*	-0.4	-1.1	-3.5
O=C(CCN1C(=O)c2ccccc2C1=O)NCc1ccncc1	9474	-1.2	4.1	-1.3	-6.8	-1.4	nt	nt	nt
CCN(C(=O)c1ccc(C)c(Br)c1)c1ccccc1	2754	1.0	5.1	5.7	-4.2	60.1*	-1.1	-2.0	0.3
COC(=O)C(Cc1ccccc1)NC(=O)c1cccc(S(=O)(=O)N(C)C)c1 (stereo not drawn)	4261	-1.6	1.8	7.1	-16.1	36.8*	-0.5	-1.1	-1.7
SMILES	Bead autofluor	Anthrax LF inh2	3CLpro inhibitor	BoNT-A LC inh2	CCHF vOTU inh	BoNT-F LC inh	BoNTA LC inh 1	BoNTF LC inh 1	Anthrax LF CP1
CC(C)(C)OC(=O)[C@H](Cc1ccccc1)NC(=O)c1nc[nH]c1C(=O)N[C@@H](CCCCN)C(=O)OC(C)(C)C	3391	1.0	nt	-1.3	16.3	-23.0	nt	nt	nt
Cc1ccc(-c2[nH]nc3c2C(c2ccccc2OC(=O)N2CCOCC2)C(C#N)=C(N)O3)cc1 (stereo not drawn)	nt	nt	2.1	nt	-8.8	nt	nt	nt	nt
COc1cccc(NC(=O)CSc2nnc(Cc3cccn3C)n2-c2ccc(F)cc2)c1	5810	-3.1	1.6	0.1	7.0	-3.4	nt	nt	nt
COc1ccccc1NS(=O)(=O)c1ccc2[nH]c(=O)[nH]c2c1	3623	-7.8	-2.9	2.0	-9.8	36.1*	0.0	-4.3	0.4
COC(=O)C1Cc2c([nH]c3ccccc23)C2(CCN(Cc3ccccc3)CC2)N1 (stereo not drawn)	7106	6.5	-2.1	4.2	2.2	40.8*	0.6	1.1	1.6
COC(=O)Cc1ccc(NC(=S)N2CCN(c3ccccn3)CC2)cc1	2756	64.0*	-1.3	178.2*	-12.0	-13.0	0.0	-0.7	-2.8
Nn1c(SCC(=O)Nc2nccs2)nnc1-c1cc(-c2ccc(Cl)cc2)n[nH]1	nt	nt	nt	nt	2.8	nt	nt	nt	nt
Cc1cc2cc(CNC(=O)CCC(=O)O)ccc2n1C	2670	-1.3	5.9	-1.7	-0.2	-4.4	-0.3	-1.0	1.0
N=C(N)Sc1nc(N2CCCCC2)nc(N2CCCCC2)n1	6360	3.5	-3.4	3.5	-2.0	6.5	nt	nt	nt
CCC(Cc1ccccc1)NC(=O)C1CC1 (stereo not drawn)	3140	5.8	-5.9	0.8	-6.6	?	nt	nt	nt
Cc1cc2cc(CNC(=O)Cc3ccc([N+](=O)[O-])cc3)ccc2[nH]1	3872	7.5	6.5	58.4*	4.0	-31.3	-1.4	-9.2	-2.9
CC(=O)c1cc(-c2ccccc2-c2ccccc2)c(=O)n2c1CCC2	nt	nt	nt	nt	5.5	nt	nt	nt	nt
COc1ccccc1CNC(=O)Cc1c[nH]c2ccccc12	2995	-6.0	-6.2	1.1	-11.3	35.7*	-0.8	-0.9	2.0
Cc1cccc2c1NC(C)CC2C (stereo not drawn)	2139	40.2*	-1.7	34.1*	1.2	6.2	1.2	-2.5	-3.8
CN1CCN(NC(=O)CN2C(=O)/C(=C/c3c(Cl)cccc3Cl)SC2=S)CC1	4385	-5.2	-1.4	1.0	-1.9	8.9	nt	nt	nt
O=S(=O)(c1ccccc1F)N1CCc2ccccc2C1	3906	33.9*	7.1	0.0	10.4	?	-1.0	-1.6	-2.1
Cc1cc2cc(CNC(=O)Cc3ccc([N+](=O)[O-])cc3)ccc2n1C	2033	-64.4	2.5	76.8*	-0.5	-85.3	2.0	-10.4	-2.7
CCOc1ccccc1CNC(=O)C1CCCN(c2nn3c(=O)cc(C)nc3s2)C1 (stereo not drawn)	5496	-1.2	-2.0	-0.5	15.9	-3.7	nt	nt	nt
Cc1cc(C)n(C(=O)COc2c(C)cccc2C)n1	4333	1.8	-0.7	1.6	0.6	47.2*	-0.4	-2.1	-0.9
Cc1ccc(C(CC(=O)N2CCCCC2)c2ccccc2)c(O)c1C (stereo not drawn)	6356	69.1*	-2.7	9.8	-7.6	128.1*	-0.8	-6.4	-0.3
COc1cc(OC)cc(C(=O)NNC(=O)CN2C(=O)NC(C)(c3ccccc3)C2=O)c1 (stereo not drawn)	4577	-6.0	nt	-0.4	5.1	-3.4	nt	nt	nt

Assay outcomes: PubChem BioAssay, several laboratories
